Data on 27 compounds can be found in PubChem BioAssay (Tox21).

Values without a mark were called inactive. Records with an inconclusive call do not appear. Active and inactive are the calls of the source. The call rests on the fitted dose curve; in most records, active means well fitted curve in the direction sought with a large enough effect in the repeat runs; inconclusive means weak or mixed curves; inactive means no such curve, though single readings can be large; an effect the other way counts as inactive or inconclusive.

Assay [1] is described as follows: A CellTox Green Cytotoxicity Assay to monitor cytotoxicity in HepG2 cells - 40 hour (AID 1224879). Further: nearly all actives have a fitted effect of over 40% in size. Further: potency means the concentration at half of the fitted maximal effect. In outline:
(§1)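 Real-time, homogeneous cytotoxicity readout: dead-cell DNA staining by CellTox Green in HepG2 monolayers, fluorescence measured at timed intervals up to 40 h of continuous compound exposure.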

A short description of assay [2]: qHTS RealTime-Glo MT Cell Viability Assay in HEK293 cells - 0 hour (AID 1224880). Further: top concentration of the series differs between compounds; nearly all actives have a fitted effect of over 45% in size. Put shortly:
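Nonlytic bioluminescent viability monitoring. HEK293 at 600 cells/well with reagent; 5 h settle; compound transfer by pintool; plates held at 37 C and read at set time points.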
On the technique in general: qHTS replaces the single test concentration by a dilution series.

Assay [3] in a line: A CellTox Green Cytotoxicity Assay to monitor cytotoxicity in HEK293 cells - 32 hour (AID 1224881). Further: nearly all actives have a fitted effect of over 40% in size. In outline: (§2)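 Cytotoxicity was tracked continuously in HEK293 cells by a DNA-binding dye excluded from viable cells. Compounds were transferred in DMSO 5 h after seeding; fluorescence was recorded at intervals up to 40 h.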
The nature of assay [4]: A CellTox Green Cytotoxicity Assay to monitor cytotoxicity in HepG2 cells - 32 hour (AID 1224883). Further: nearly all actives have a fitted effect of over 50% in size. Further: potency means the concentration at half of the fitted maximal effect. In outline: as §1
Assay [5] can be described thus: A CellTox Green Cytotoxicity Assay to monitor cytotoxicity in HEK293 cells - 8 hour (AID 1224884). Further: nearly all actives have a fitted effect of over 35% in size. In outline: as §2
Assay [6] can be described thus: qHTS RealTime-Glo MT Cell Viability Assay in HepG2 cells - 16 hour (AID 1224885). Further: nearly all actives have a fitted effect of over 50% in size. Put shortly:
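qHTS, HepG2, 600 cells/well, RealTime-Glo (NanoLuc + prosubstrate) added with cells; 5 h preincubation; DMSO compound addition; 37 C; luminescence at 0/8/16/24/32/40 h.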

Assay [7] in a line: qHTS RealTime-Glo MT Cell Viability Assay in HEK293 cells - 24 hour (AID 1224886). Further: top concentration of the series differs between compounds; nearly all actives have a fitted effect of over 50% in size. In outline: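 Assay medium contained NanoLuc luciferase plus cell-permeant prosubstrate, added with HEK293 cells at 600 cells/well. After 5 h at 37 C/5% CO2 compounds were added; plates stayed at 37 C for 40 h with serial luminescence reads.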
The nature of assay [8]: A CellTox Green Cytotoxicity Assay to monitor cytotoxicity in HepG2 cells - 24 hour (AID 1224878). Further: nearly all actives have a fitted effect of over 45% in size. In outline: as §1
A short description of assay [9]: A CellTox Green Cytotoxicity Assay to monitor cytotoxicity in HepG2 cells - 0 hour (AID 1224882). Further: nearly all actives have a fitted effect of over 35% in size. Put shortly: as §1
On the % scale 0 is the no-effect control and ±100 the full control effect.

As for `CC(C)(CO)C(O)C(=O)NCCCO` (configuration not stated), the Potency result in assay [1], in [2], in assay [3], in assay [4], in assay [5] and in assay [7] was “inactive” throughout. Further, the compound was classed as inactive in assay [6].

As to `O=C[O][Al]([O]C=O)[O]C=O`, the Potency result in assay [8], in assay [1], in assay [3], in assay [9], in assay [4] and in assay [7] was “inactive” throughout. Moreover, the compound was called inactive in assay [6].

As to `CCO`, the Potency result in assay [8], in [1], in assay [2], in [3], in assay [9] and in assay [4] was “inactive” in each case. For the same compound, the Potency entry in assay [5] and in assay [7] was “inactive” each time. In assay [6], the result was inactive.

As for `O=NN(CCCl)C(=O)NC1CCCCC1`, the Potency entry in [1], in assay [2], in assay [3], in [9], in [4] and in assay [5] was “inactive” in each case. Further, the Potency entry in assay [7] was “inactive”. Moreover, the compound was classed as inactive in assay [6].

For `CC(Oc1cc(Cl)ccc1Cl)C(=O)O` (configuration not stated), the Potency entry in [8], in assay [1], in assay [2], in assay [3], in [9] and in assay [4] was “inactive” each time. In addition, the Potency entry in assay [5] and in [7] was “inactive” each time. The outcome in assay [6] was inactive.

For the compound `OC[C@@H](O)C(O)[C@@H](O)CO` (some centres not stated), the Potency result in assay [8], in assay [1], in [2], in assay [3], in assay [9] and in [4] was “inactive” throughout. Besides, the Potency entry in [5] and in assay [7] was “inactive” in each case. The compound was called inactive in assay [6].

For `CCC/C=C(\C=O)CC`, the Potency entry in [8], in assay [1], in [2], in [3], in [9] and in [4] was “inactive” throughout. The Potency result in [5] and in [7] was “inactive” throughout. Moreover, the compound was classed as inactive in assay [6].

With `CCc1occc(=O)c1O`, the Potency result in assay [8], in assay [1], in [2], in assay [3], in assay [9] and in [4] was “inactive” each time. The Potency entry in assay [5] and in [7] was “inactive” in each case. The outcome in [6] was inactive.

`O=C1c2ccccc2C(=O)c2cc(Cl)ccc21`: the figures for the cytotoxicity in [8] and in assay [9] were 0.241% [at 6.97 µM] and 3.98% [at 6.97 µM], respectively. For the same compound, the values for the activity change, negative = cytotoxicity in assay [2] and in [7] were 3.49% [at 6.97 µM] and 2.92% [at 6.97 µM], respectively. The cytotoxicity increase in assay [3] was -1.78% [at 6.97 µM]; in assay [4], 0.512% [at 6.97 µM]; in assay [5], -6.44% [at 6.97 µM]. Moreover, the activity change, negative = cytotoxic in [6] was 1.7% [at 6.97 µM].

For `O=C(CN1CCNCC1)NC1CCCCC1`, the Potency result in assay [8], in assay [1], in assay [2], in assay [9], in [4] and in assay [5] was “inactive” in each case. Moreover, the Potency result in assay [7] was “inactive”. The outcome in [6] was inactive.

As to `CC12CCC(C1)C(C)(C)C2O` (configuration not stated), the Potency in [1] and in [4] was 2190 nM (active) each time. Also, the Potency result in assay [2] and in [9] was “inactive” in each case. For the same compound, the compound was classed as inactive in assay [6].

Regarding `N#Cc1cscn1`, the Potency entry in assay [8], in assay [1], in [2], in assay [3], in assay [9] and in assay [4] was “inactive” each time. Moreover, the Potency result in assay [5] and in assay [7] was “inactive” each time. Also, in assay [6], the result was inactive.

Consider `CC(=O)CC(=O)OC(C)(C)C`, for which the Potency result in [8], in assay [1], in assay [2], in assay [3], in [4] and in assay [7] was “inactive” throughout. Further, the result in assay [6] was inactive.

For `OCC(O)CN1CCN(c2ccccc2)CC1` (configuration not stated), the Potency entry in assay [8], in assay [1], in [2], in assay [9], in assay [4] and in assay [5] was “inactive” each time. For the same compound, the Potency entry in [7] was “inactive”. Also, the call in assay [6] was inactive.

As for `CCC(=O)c1c(O)cc(O)cc1O`, the Potency entry in [8], in assay [1], in [2], in assay [9], in [4] and in assay [5] was “inactive” each time. For the same compound, the Potency entry in assay [7] was “inactive”. The result in [6] was inactive.

Consider `OC1OCCOC1O` (configuration not stated), for which the Potency entry in assay [8], in [1], in assay [2], in [3], in assay [9] and in assay [4] was “inactive” in each case. Further, the Potency entry in assay [5] and in assay [7] was “inactive” in each case. For the same compound, in assay [6], the result was inactive.

Regarding `CC(=O)CCC1=C(C)CCCC1(C)C`, the Potency result in assay [2], in assay [3], in assay [9], in [5] and in [7] was “inactive” each time. Further, in [6], the compound was classed as inactive.

On to `Nc1nnnn1-c1ccccc1`, for which the Potency result in assay [2], in [3], in assay [9], in [5] and in [7] was “inactive” each time. For the same compound, the result in assay [6] was inactive.

Consider `CCC[C@@H]1C[C@@H](C(=O)N[C@@H]([C@H]2O[C@H](SC)[C@H](O)[C@@H](O)[C@H]2O)[C@@H](C)O)N(C)C1`, for which the Potency result in [8], in assay [1], in assay [2], in assay [3], in assay [9] and in assay [4] was “inactive” throughout. Further, the Potency result in [5] and in assay [7] was “inactive” in each case. In addition, in [6], the compound was classed as inactive.

On to `O=C(O)CNC(=O)CNC(=O)CNC(=O)CSC(=O)c1ccccc1`, for which the Potency result in assay [8], in [2], in assay [3], in [9], in assay [4] and in [5] was “inactive” throughout. The Potency entry in assay [7] is “inactive”. Also, the outcome in [6] was inactive.

Consider `CC1(C)CC(OC(=O)CCCCCCCCC(=O)OC2CC(C)(C)NC(C)(C)C2)CC(C)(C)N1`, for which the figures for the cytotoxicity in assay [8] and in assay [9] were -8.38% [at 15.8 µM] and -7.52% [at 15.8 µM], respectively. Also, the activity change, negative = cytotoxicity was 17.6% [at 15.8 µM] in [2] and 13.9% [at 15.8 µM] in assay [7]. Further, the cytotoxicity increase in assay [3] was -5.67% [at 15.8 µM]; in assay [4], -10.5% [at 15.8 µM]; in assay [5], -2.02% [at 15.8 µM]. In addition, in assay [6], the activity change, negative = cytotoxic is -0.753% [at 15.8 µM].

Turning to `OCC1(CO)COCOC1`, the Potency result in assay [2], in [3], in [9], in assay [5] and in assay [7] was “inactive” in each case. In addition, the compound was called inactive in assay [6].

Turning to `CC1(C)[C@H]2CC[C@](C)(C2)[C@H]1O`, the Potency entry in assay [8], in [2], in assay [3], in [9], in assay [4] and in assay [5] was “inactive” throughout. Also, in assay [7], the Potency entry is “inactive”. The compound was called inactive in assay [6].

On to `CCCC(=O)OCCC(C)CCC=C(C)C` (configuration not stated), for which the Potency entry in assay [3], in [9], in assay [4], in assay [5] and in assay [7] was “inactive” each time. The outcome in assay [6] was inactive.

In the case of `[O]=[Mo](=[O])=[O]`, the results for the cytotoxicity increase in [3], in assay [4] and in [5] were -39.2% [at 15.8 µM], -13.6% [at 15.8 µM] and -27.3% [at 15.8 µM], respectively. In addition, the activity change, negative = cytotoxic in assay [6] is 6.22% [at 15.8 µM].

For `CN(C)CC/C=C1/c2ccccc2COc2ccc(CC(=O)O)cc21`, the Potency result in [8], in assay [1], in [3], in assay [9], in [4] and in assay [5] was “inactive” each time.

In the case of `CCCCCCCCCCCCCBr`, the Potency result in [8], in assay [3], in assay [9], in assay [4] and in [5] was “inactive” each time. In addition, the result in [6] was inactive.
